Laboratory results: PubChem BioAssay (NCATS)
Inconclusive results are not listed. Activity calls are given as the source filed them. Calls follow the shape of the dose curve; as a rule, active = well fitted curve in the direction sought with a large enough effect; inconclusive = small, poorly fitted or top-dose-only effect, or another doubt; inactive = no such curve, though single readings can be large; an effect the other way counts as inactive or inconclusive.

Assays:
[1] = biological target: Rap guanine nucleotide exchange factor 3 (Homo sapiens) (UniProt O95398); test: Confirmatory qHTS for antagonist of cAMP-regulated guanine nucleotide exchange factor 3 (EPAC1) (AID 1645880); also: nearly all actives have a fitted effect of over 55% in size; also: potency is read from the fitted curve at half-maximal effect
Sequence of Rap guanine nucleotide exchange factor 3 (Homo sapiens) (O95398 whole entry, looked up): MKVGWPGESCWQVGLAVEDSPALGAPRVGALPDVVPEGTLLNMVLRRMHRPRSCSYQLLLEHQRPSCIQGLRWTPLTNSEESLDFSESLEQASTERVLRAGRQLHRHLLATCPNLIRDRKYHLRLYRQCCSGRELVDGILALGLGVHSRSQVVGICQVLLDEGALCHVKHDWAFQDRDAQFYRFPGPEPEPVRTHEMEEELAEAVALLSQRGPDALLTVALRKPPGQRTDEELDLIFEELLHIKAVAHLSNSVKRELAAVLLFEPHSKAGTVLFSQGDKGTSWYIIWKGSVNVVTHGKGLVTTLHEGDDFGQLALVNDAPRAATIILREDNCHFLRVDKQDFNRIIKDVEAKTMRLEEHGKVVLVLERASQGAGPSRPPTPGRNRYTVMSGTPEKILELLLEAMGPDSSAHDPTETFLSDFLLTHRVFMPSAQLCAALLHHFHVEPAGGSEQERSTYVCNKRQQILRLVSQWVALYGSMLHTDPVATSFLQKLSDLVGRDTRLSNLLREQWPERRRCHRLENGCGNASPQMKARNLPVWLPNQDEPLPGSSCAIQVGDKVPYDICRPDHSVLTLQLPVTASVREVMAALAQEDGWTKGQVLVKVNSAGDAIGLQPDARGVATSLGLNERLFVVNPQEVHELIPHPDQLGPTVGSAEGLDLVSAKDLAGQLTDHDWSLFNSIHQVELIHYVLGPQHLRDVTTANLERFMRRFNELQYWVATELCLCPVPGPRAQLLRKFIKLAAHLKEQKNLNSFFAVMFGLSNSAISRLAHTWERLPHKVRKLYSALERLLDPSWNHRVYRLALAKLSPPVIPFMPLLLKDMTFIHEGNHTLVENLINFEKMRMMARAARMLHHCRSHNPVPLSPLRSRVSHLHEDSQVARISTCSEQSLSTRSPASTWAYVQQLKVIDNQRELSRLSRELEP
Outline: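 Released BODIPY-GDP fluoresces less than Rap1-bound BODIPY-GDP; the signal is followed at 480/540 nm at 5-min intervals over 30 min, after 5 min at room temperature. Reactions contain 100 nM EPAC1, 250 nM RAP1B-BODIPY-GDP and 50 uM GDP; results are normalized to ATA and DMSO.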

[2] = biological target: Rap guanine nucleotide exchange factor 3 (Homo sapiens) (UniProt O95398); test: Confirmatory qHTS for agonist of cAMP-regulated guanine nucleotide exchange factor 3 (EPAC1) (AID 1645881); also: nearly all actives have a fitted effect of over 75% in size; also: potency is read from the fitted curve at half-maximal effect;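 as to activation: EPAC1 catalysed release of BODIPY-GDP from Rap1B seen as fluorescence loss; 100% = effect of cAMP agonist control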
[3] = biological target: Rap guanine nucleotide exchange factor 4 (Homo sapiens) (UniProt Q8WZA2); test: Confirmatory qHTS for agonist of cAMP-regulated guanine nucleotide exchange factor 4 (EPAC2) (AID 1645884);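 also: nucleotide exchange releases bodipy-GDP from Rap1 and this lowers its fluorescence; nearly all actives have a fitted effect of over 65% in size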; also: potency is read from the fitted curve at half-maximal effect; as to activation: % is scaled to controls: 0 for no effect and ±100 for the full control effect
Sequence of Rap guanine nucleotide exchange factor 4 (Homo sapiens) (Q8WZA2 whole entry, looked up): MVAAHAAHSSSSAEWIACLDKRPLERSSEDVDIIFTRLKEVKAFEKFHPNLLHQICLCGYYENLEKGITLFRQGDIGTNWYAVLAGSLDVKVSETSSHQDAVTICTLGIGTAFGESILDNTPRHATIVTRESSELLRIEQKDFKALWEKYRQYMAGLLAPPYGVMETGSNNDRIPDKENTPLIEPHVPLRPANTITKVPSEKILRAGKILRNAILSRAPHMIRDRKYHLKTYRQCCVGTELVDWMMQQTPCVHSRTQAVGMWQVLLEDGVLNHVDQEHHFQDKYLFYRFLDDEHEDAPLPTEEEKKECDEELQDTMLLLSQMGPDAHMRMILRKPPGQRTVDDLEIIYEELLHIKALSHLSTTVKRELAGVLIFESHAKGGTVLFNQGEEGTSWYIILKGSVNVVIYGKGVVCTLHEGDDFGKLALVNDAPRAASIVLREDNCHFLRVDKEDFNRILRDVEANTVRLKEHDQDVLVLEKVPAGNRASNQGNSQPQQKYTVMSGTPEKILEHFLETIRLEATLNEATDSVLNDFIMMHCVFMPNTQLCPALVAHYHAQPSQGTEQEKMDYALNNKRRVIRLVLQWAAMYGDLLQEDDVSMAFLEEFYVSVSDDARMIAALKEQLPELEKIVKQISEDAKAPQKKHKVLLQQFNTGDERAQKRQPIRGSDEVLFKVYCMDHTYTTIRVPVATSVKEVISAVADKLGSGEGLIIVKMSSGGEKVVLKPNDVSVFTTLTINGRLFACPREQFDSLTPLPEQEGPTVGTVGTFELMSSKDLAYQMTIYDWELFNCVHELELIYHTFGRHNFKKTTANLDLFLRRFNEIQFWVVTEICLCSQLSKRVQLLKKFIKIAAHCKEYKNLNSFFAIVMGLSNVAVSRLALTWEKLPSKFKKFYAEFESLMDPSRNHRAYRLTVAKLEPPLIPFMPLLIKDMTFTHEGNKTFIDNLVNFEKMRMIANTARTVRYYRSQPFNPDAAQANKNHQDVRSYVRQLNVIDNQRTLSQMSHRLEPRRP

[4] = biological target: Rap guanine nucleotide exchange factor 4 (Homo sapiens) (UniProt Q8WZA2); test: Confirmatory qHTS for antagonist of cAMP-regulated guanine nucleotide exchange factor 4 (EPAC2) (AID 1645885); also: nearly all actives have a fitted effect of over 25% in size; also: potency is read from the fitted curve at half-maximal effect; as to activity change, negative = inhibition: % is scaled to controls: 0 for no effect and ±100 for the full control effect
[5] = biological target: Rap guanine nucleotide exchange factor 3 (Homo sapiens) (UniProt O95398); test: Counterscreen qHTS for antagonist of cAMP-regulated guanine nucleotide exchange factor 3 (EPAC1) (AID 1645888); also: % of control where 0% means no effect
Outline: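 Measured: fluorescence of BODIPY-GDP bound to Rap1B, which falls as exchange proceeds. Conditions include 50 uM competing GDP, 5 and 30 min reads, and a later cAMP challenge for antagonist detection.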

Cc1nc(C)n(CC(=O)NCC2Cc3cc(-c4cccc(OC(F)(F)F)c4)ccc3O2)n1 (configuration not stated)
active: Potency [4] 44.1 µM
inactive: Potency [1] | Potency [2] | Potency [3]

CN(C)c1ccc(/C=C/c2ccnc3ccc4ccccc4c23)cc1
inactive: Potency [2] | Potency [3]
active: Potency [1] 49.8 µM | Potency [4] 55.5 µM

CN(C)c1ccc(/C=C/c2ccnc3ccc(F)cc23)cc1
inactive: Potency [1] | Potency [2] | Potency [3] | Potency [4]

O=C(O)c1cc(-c2ccc(-c3c(-c4ccc5c(c4)OCO5)noc3-c3ccsc3)cc2)nc2ccccc12
inactive: Potency [2] | Potency [3]
active: Potency [1] 75.7 µM | Potency [4] 37.9 µM

O=C(CSc1nnc(SCc2ccccc2)s1)N/N=C/C=C\c1ccco1
active: Potency [1] 42.6 µM
inactive: Potency [2] | Potency [3] | Potency [4]

O=C(C[N+]12CN3CN(CN(C3)C1)C2)c1ccc(I)cc1
inactive: Potency [1] | Potency [2] | Potency [3] | Potency [4]

Cc1occc1-c1nnc(SCC(=O)Nc2c(F)cccc2F)n1C
inactive: Potency [1] | Potency [2] | Potency [3] | Potency [4]

COc1ccc(N/C=C2\CCc3ccccc3C2=O)cc1
active: Potency [2] 89.1 µM | Potency [3] 100 µM
inactive: Potency [1] | Potency [4]

Nc1ccn(C2C=CC(CO)O2)c(=O)n1 (configuration not stated)
inactive: Potency [1] | Potency [2] | Potency [3] | Potency [4]

COCCCn1c(-c2ccccc2)nc2ccccc2c1=O
inactive: Potency [1] | Potency [2] | Potency [3] | Potency [4]

OCc1cccc(-c2cnc3c(Nc4cccc(OC(F)(F)C(F)F)c4)nccn23)c1
inactive: Potency [1] | Potency [2] | activation [3] -0.754% [at 17.1 µM, percent relative to cAMP agonist control] | Potency [4]

Cc1ccc(S(=O)(=O)N2[C@@H](c3ccc(C(C)(C)C)cc3)C(C(=O)O)=CC[C@H]2c2ccc(C(C)C)cc2)cc1
active: Potency [1] 19 µM
inactive: Potency [2] | Potency [3] | Potency [4]

CC[C@H]1c2[nH]c3ccc(C(C)C)cc3c2[C@@H]2CCN3C(=O)CCC[C@H]1[C@H]23
inactive: Potency [1] | Potency [2] | Potency [3] | Potency [4]

Cc1[nH]c2ccccc2c1/C=C/c1ccnc2ccccc12
inactive: Potency [1] | Potency [2] | Potency [3] | Potency [4]

CN(CC(=O)O)c1ccc(/C=C/c2ccnc3ccccc23)cc1
inactive: Potency [1] | Potency [2] | Potency [3]
active: Potency [4] 55.5 µM

COc1ccc(NC(=O)Cn2c(SCc3cc(C)ccc3C)nc3ccncc32)c(OC)c1OC
inactive: Potency [1] | Potency [2] | Potency [3] | outcome [4] inactive [at 12.7 µM]

CC(C)C[C@@H](COc1ccccc1)N1CCN(Cc2ccccc2)CCC1=O
active: Potency [4] 62.2 µM
inactive: Potency [1] | Potency [2] | Potency [3]

CC(C)N(C(=O)Nc1ccc2nsnc2c1)C(C)C
active: Potency [1] 22.4 µM
inactive: Potency [2] | activation [3] 2.55% [at 17.1 µM, percent relative to cAMP agonist control] | Potency [4]

CCCc1cc(C(=O)Nc2ccccc2C(=O)OC)no1
inactive: Potency [1] | Potency [2] | Potency [3] | Potency [4]

Cc1nc(SCC(=O)N2CCCCCC2)[nH]c(=O)c1C
inactive: Potency [1] | Potency [2] | Potency [3] | Potency [4] | Potency [5]

Cc1ccc(S(=O)(=O)N2[C@@H](CO)CO[C@H]2CC(=O)c2ccc(F)cc2)cc1
inactive: Potency [1] | Potency [2] | Potency [3] | Potency [4]

CN(C)c1ccc(/C=C/C=C/c2ccnc3ccccc23)cc1
inactive: Potency [1] | Potency [2] | Potency [3] | Potency [4]

COc1ccccc1-c1ccc(Nc2cccc(C(F)(F)F)c2)nn1
inactive: Potency [1] | Potency [2] | Potency [3] | Potency [4]

Cc1ccc(NC(=O)CN(C)C(=O)COC(=O)C2=COCCO2)cc1
inactive: Potency [1] | Potency [2] | activation [3] 6.32% [at 17.1 µM, percent relative to cAMP agonist control] | Potency [4]

COc1ccc(C=C2SC(=O)NC2=O)cc1OC
inactive: Potency [1] | Potency [2] | activation [3] 12% [at 17.1 µM, percent relative to cAMP agonist control] | Potency [4] | activity change, negative = inhibition [5] 12.5% [at 30.8 µM]

COc1cccc2sc(N3CCN(c4nc5ccccc5s4)CC3)nc12
inactive: Potency [1] | Potency [2] | activation [3] 2.2% [at 17.1 µM, percent relative to cAMP agonist control] | Potency [4] | activity change, negative = inhibition [5] -13.4% [at 30.8 µM]

CC/C(=C/c1ccccc1OC)c1cc(-c2ccccc2)cc2oc3ccccc3c12
inactive: Potency [1] | Potency [2] | Potency [3] | Potency [4]

COc1cc(CCN(C(=O)c2cccc(S(C)(=O)=O)c2)C(CCc2ccccc2)c2nc3ccccc3[nH]2)cc(OC)c1 (configuration not stated)
inactive: Potency [1] | Potency [2] | Potency [3] | Potency [4]

Cc1ccc(S(=O)(=O)NC(=O)Cn2nnc(-c3ccccc3)c2COc2ccc3ccccc3c2)cc1
inactive: Potency [2] | Potency [3] | Potency [4]
active: Potency [1] 19 µM

COC(=O)c1cc(CNC(=O)c2ccccn2)cc(NC(=O)c2ccccc2OC)c1
inactive: Potency [1] | Potency [2] | Potency [3] | Potency [4]

Cc1ccc(C(=O)OCC(=O)Nc2sccc2C(N)=O)cc1NC(=O)c1ccco1
inactive: Potency [2] | Potency [3] | Potency [4]
active: Potency [1] 26.9 µM

N#Cc1cc(NC(=O)c2ccc(Cl)cc2)ccc1Sc1ccccc1
inactive: Potency [1] | Potency [2] | Potency [3] | Potency [4]

CC(C(=O)Nc1ccccc1C(F)(F)F)n1nc(-c2ccccc2)c2c(c1=O)CCCC2 (configuration not stated)
inactive: Potency [1] | Potency [2] | Potency [3] | Potency [4]

COc1ccc(CNC(=O)[C@@H]2CC=C[C@@H]3CCN(Cc4ccccc4)C(=O)[C@@H]32)cc1
inactive: Potency [1] | Potency [2] | Potency [3] | Potency [4]

CCOC(=O)Cc1nnc(NC(=O)CSc2nnc3c(n2)[nH]c2ccccc23)s1
inactive: Potency [2] | activation [3] 6.98% [at 17.1 µM, percent relative to cAMP agonist control] | Potency [4] | activity change, negative = inhibition [5] -37.4% [at 30.8 µM]
active: Potency [1] 44.7 µM

CC(=O)CCc1oc2ccc(C)cc2c1-c1ccccc1
inactive: Potency [1] | Potency [2] | Potency [3] | Potency [4]

CC(C)C1CC2=C(C(=O)OC(C)(C)O2)C(c2ccc(F)cc2)O1 (configuration not stated)
inactive: Potency [1] | Potency [2] | activation [3] 4.14% [at 17.1 µM, percent relative to cAMP agonist control] | Potency [4] | activity change, negative = inhibition [5] -3.34% [at 30.8 µM]

CC(OC(=O)Cc1c[nH]c2ccccc12)C(=O)Nc1ccccc1F (configuration not stated)
inactive: Potency [1] | Potency [2] | Potency [3] | Potency [4] | Potency [5]

CCOC(=O)C1CCCN(c2cc(=O)n(C3CCCCC3)c(=O)[nH]2)C1 (configuration not stated)
inactive: Potency [1] | Potency [2] | Potency [3] | Potency [4]

COc1cc(C(=O)N(Cc2cc3ccc(C)cc3nc2N(C)C)C2CC2)cc(OC)c1OC
active: Potency [4] 17.5 µM
inactive: Potency [1] | Potency [2] | Potency [3]

COc1cccc(C(=O)N(Cc2cc3ccc(C)cc3nc2N(C)C)C2CC2)c1OC
inactive: Potency [1] | Potency [2] | Potency [3]
active: Potency [4] 17.5 µM

COc1ccc(C(=O)NC2CCCc3ccccc32)c(OC)c1OC (configuration not stated)
inactive: Potency [1] | Potency [2] | activation [3] 0% [at 17.1 µM, percent relative to cAMP agonist control] | Potency [4]

COc1ccc(Cl)cc1NC(=O)CN(C)C(=O)c1cc2c(s1)CCC(C)C2 (configuration not stated)
inactive: Potency [1] | Potency [2] | Potency [3] | Potency [4]

CCOC(=O)N1CCC(N2CCOc3ccc(CN4CCC(O)(c5cccnc5)CC4)cc3C2)CC1
inactive: Potency [1] | Potency [2] | Potency [3] | Potency [4]

COC(=O)C(Cc1ccc(O)cc1)NC(=O)CCc1nc2ccccc2s1 (configuration not stated)
inactive: Potency [1] | Potency [2] | Potency [3] | Potency [4]

C1=Cc2ccccc2/C1=C\c1ccc2c(c1)OCO2
inactive: Potency [1] | Potency [2] | Potency [3] | Potency [4]

O=C(NCc1ccc(F)cc1)c1ccc2c(=O)n3c(nc2c1)CCCCC3
inactive: Potency [1] | Potency [2] | Potency [3] | Potency [4]

COc1ccc(N2CCN(C3CCCCC3NS(=O)(=O)c3ccccc3)CC2)cc1 (configuration not stated)
active: Potency [4] 16.9 µM
inactive: Potency [1] | Potency [2] | Potency [3]

COc1ccc2cc3[n+](cc2c1O)CCc1cc2c(cc1-3)OCO2
active: Potency [1] 19 µM
inactive: Potency [2] | Potency [3] | Potency [4]

CC(=O)Nc1ccc(NC(=O)CCC(=O)OCC(=O)c2ccc(C)c([N+](=O)[O-])c2)cc1
inactive: Potency [1] | Potency [2] | Potency [3] | Potency [4] | Potency [5]

CN(C)CCNC(=O)c1cccc(-c2cnc3c(NC=O)cc(-c4cccc(C(F)(F)F)c4)cn23)c1
inactive: Potency [1] | Potency [2] | Potency [3] | Potency [4]

Cc1ccccc1CNC(=O)CCC(=O)N1CCSc2ccccc21
inactive: Potency [1] | Potency [2] | Potency [3] | Potency [4] | Potency [5]

S=C(Nc1ccccc1)Nc1ccccn1
inactive: Potency [1] | Potency [2] | activation [3] 9.11% [at 17.1 µM, percent relative to cAMP agonist control] | Potency [4] | activity change, negative = inhibition [5] 9.21% [at 30.8 µM]

CC(=O)Nc1ccc(SC[C@H](C)CN2CC[C@H](C(C)(C)C)CCC2=O)cc1
inactive: Potency [1] | Potency [2] | Potency [3]
active: Potency [4] 44.1 µM

CC(C)c1ccc(NC(=O)c2ccc(Cn3nc(N4CCN(c5ccccc5)CC4)ccc3=O)o2)cc1
active: Potency [1] 84.9 µM
inactive: Potency [2] | Potency [3] | Potency [4]

c1ccc2c(N3CCCCCC3)nc(CN3CCCCC3c3nccs3)nc2c1 (configuration not stated)
inactive: Potency [1] | Potency [2] | Potency [3]
active: Potency [4] 13.9 µM

CCCC1C2CN(C(C)C)CC=C2C(C#N)=C(N)C1(C#N)C#N (configuration not stated)
active: Potency [1] 37.9 µM | Potency [2] 35.5 µM | Potency [3] 56.2 µM | Potency [4] 33.8 µM
